# DT40 TDP1 CPT: qHTS for Inhibitors of human tyrosyl-DNA phosphodiesterase 1 (TDP1): qHTS in cells in presence of CPT; Potency, µM (doses to about 46.2 µM), usual class: inhibitors; hit rate 12% among 420,000; AID 686979, 2013; chicken DT40 Tdp1-/-;hTDP1 cells + 20 nM CPT, ATP luminescence, 48 h; further: nearly all actives have a fitted effect of over 55% in size
#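 Chicken DT40 Tdp1-/- cells stably complemented with human TDP1 were seeded at 400 cells/well in medium containing 20 nM camptothecin, exposed to pin-transferred compounds, and grown at 37 °C for at least 48 hr. Viability was read as ATP luminescence.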
# IL-1B inflam inh: qHTS for Inhibitors of Inflammasome Signaling: IL-1-beta AlphaLISA Primary Screen. hit rate 4.7% among 360,000. activity change, % at 57.5 µM. THP-1 LPS/ATP IL-1B secretion, AlphaLISA, 16 h; stronger effect = lower value; in the data active means activity change below about -50%; inconclusive means mostly about -30% to -49%
#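 Secreted IL-1B measured by AlphaLISA bead assay after 16 h compound exposure of THP-1 cells; compounds (final up to 57.5 uM) added 1 h before LPS (250 ng/mL) and ATP (1.25 mM) stimulation; lower signal means less secretion.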
# TDP1 cell noCPT: qHTS for Inhibitors of human tyrosyl-DNA phosphodiesterase 1 (TDP1): qHTS in cells in absence of CPT; hit rate 15% among 420,000; Potency, µM (titrated, usually from 46.2 µM), most hits filed as inhibitors; DT40 Tdp1-/- hTDP1 cells, no CPT, ATP luminescence, 48 h; further: nearly all actives have a fitted effect of over 55% in size
#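 Compound effects on proliferation are scored in DT40 Tdp1-/-;hTDP1 cells in the absence of CPT. ATP levels (CellTiter-Glo luminescence) are recorded after a ≥48 hr, 37 °C incubation.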
# HT1080 IDH1KD tx: qHTS for induction of synthetic lethality in tumor cells producing 2HG: qHTS for the HT-1080-IDH1KD cell line. hit rate 2% among 360,000. HT-1080 IDH1 knockdown viability, ATP luminescence, 48 h. Potency, µM (top dose mostly 46.1 µM), usual class: cytotoxic
#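 In this qHTS, HT-1080 cells depleted of IDH1 are exposed for 48 h at 37 °C to compound titrations. Toxicity is scored from CellTiter-Glo luminescence, with DMSO as full viability and medium alone as none.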
# HT1080NT lethal: qHTS for induction of synthetic lethality in tumor cells producing 2HG: qHTS for the HT-1080-NT fibrosarcoma cell line; hit rate 1.6% among 360,000; AID 686970, 2013; Potency, µM (doses to about 46.1 µM), most hits filed as cytotoxic; HT-1080-NT fibrosarcoma viability, CellTiter-Glo ATP luminescence, 48 h;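 further: NT is the 2HG producing partner of a matched IDH1 knockdown line; nearly all actives have a fitted effect of over 55% in size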
#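 Compounds were tested in concentration-response format on HT-1080-NT cells for 48 hours at 37 degrees C. Cell viability came from CellTiter-Glo luminescence; curves were classified by r2, response magnitude and activity.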
# A number is an active result; n = inactive; u = inconclusive; x = not tested or not shown; [ ] = remark or other dose. Compounds with a hit are over-represented: about 19% of the library has one in this group of screens. Unless noted, the call rests on the fitted dose curve; in most records, active means well fitted curve in the direction sought with a large enough effect; inconclusive means small, poorly fitted or top-dose-only effect, or another doubt; inactive means no such curve, though single readings can be large; an effect the other way counts as inactive or inconclusive.
SMILES,DT40 TDP1 CPT,IL-1B inflam inh,TDP1 cell noCPT,HT1080 IDH1KD tx,HT1080NT lethal
COc1cc(C(O)c2nc(-c3cc(F)cc(F)c3)cs2)ccc1F (centres undefined),23.1µM,n,14.6µM,n,n
CS/C(N)=N/N=C/c1cc(C)ccc1O,n,n,u,n,n
CCn1c2ccccc2c2nc3ccccc3nc21,u,n,18µM,n,n
CCCOc1ccc(F)cc1-c1cc(C(=O)NCc2cc(OC)cc(OC)c2)[nH]n1,18µM,n,u,n,n
OC(c1cccc(Cl)c1)c1nc(-c2ccoc2)cs1 (centres undefined),u,n,u,u,u
C=CCN=C1CC(C)(C)CC(=O)/C1=C(\O)CCCN1C(=O)c2ccccc2C1=O,n,n,u,n,n
Cc1ccc(-n2nnnc2SCC(=O)c2c(N)n(C3CC3)c(=O)[nH]c2=O)cc1C,n,n,n,n,n
CCOc1ccccc1Nc1nnc(-c2cc3cc(OC)ccc3oc2=O)s1,8.2µM,x,7.31µM,x,x
O=c1cc(-c2ccccc2)c2ccc3c(c2o1)CN(Cc1ccccc1)CO3,n,x,u,x,x
C/C(CC(=O)Nc1cccc(C(F)(F)F)c1)=N\NC(=O)c1cnccn1,n,n,n,n,n
COc1cccc(C(=O)NCC(c2ccco2)N2CCc3ccccc3C2)c1 (centres undefined),n,n,n,n,n
Cc1ccc(C)c(N2CCN(S(=O)(=O)c3c(C(=O)N4CCCCC4)c(C)n(C)c3C)CC2)c1,n,n,n,n,n
O=C(/C=C/c1ccc(N2CCCCC2)c([N+](=O)[O-])c1)c1ccc(S(=O)(=O)N2CCCC2)cc1,9.2µM,n,9.2µM,n,n
CCCCCn1c(=N)n(CC(O)COc2ccccc2OC)c2ccccc21 (centres undefined),3.7µM,-59,5.8µM,u,u
Cc1ccccc1OCC(=O)N/N=C/c1cc2ccccc2nc1Cl,15µM,n,15µM,n,n
O=C(OC[C@H]1O[C@@H](OC(=O)c2cc(O)c(O)c(OC(=O)c3cc(O)c(O)c(O)c3)c2)[C@H](OC(=O)c2cc(O)c(O)c(OC(=O)c3cc(O)c(O)c(O)c3)c2)[C@@H](OC(=O)c2cc(O)c(O)c(OC(=O)c3cc(O)c(O)c(O)c3)c2)[C@@H]1OC(=O)c1cc(O)c(O)c(OC(=O)c2cc(O)c(O)c(O)c2)c1)c1cc(O)c(O)c(OC(=O)c2cc(O)c(O)c(O)c2)c1,4.2µM,x,4.6µM,u,11µM
CN1C(=O)c2ccccc2Sc2ccc(NC(=O)Cc3c(F)cccc3Cl)cc21,13µM,x,7.3µM,x,x
CC(=O)c1ccc(N2CCN(S(=O)(=O)c3cc(-c4noc(C)n4)ccc3C)CC2)cc1,u,x,n,x,x
CCCc1cc(=O)[nH]c(SCc2nc(-c3ccc(OCC)cc3)no2)n1,n,x,n,x,x
Cc1cc(C)n(-c2cc(-c3ccccc3)nc(C)n2)n1,16µM,n,u,n,n
O=C(NCCC1=CCCCC1)c1ccc(F)c(S(=O)(=O)N2CCOCC2)c1,n,n,u,n,n
COc1ccc(CNc2ncncc2-c2c(C)noc2C)c(OC)c1,n,x,n,x,x
O=C(Nc1nnc(Cc2ccccc2)s1)Nc1ccccc1F,u,n,n,u,n
C/C(=N\OCC(=O)Nc1c(C)cc(C)cc1C)c1ccc2c(c1)OCCO2,u,n,u,n,n
COc1ccc(N2CCN(C(=O)NCc3ccc(C)cc3)CC2)cc1,u,n,u,u,n
SMILES,DT40 TDP1 CPT,IL-1B inflam inh,TDP1 cell noCPT,HT1080 IDH1KD tx,HT1080NT lethal
Cc1ccc(-c2nc3ccccc3[nH]2)cc1NC(=O)COc1ccccc1[N+](=O)[O-],15µM,x,u,x,x
CCCCc1ccc(NC(=O)CSc2nc3ccccc3nc2N2CCCCC2)cc1,n,x,u,x,x
COC(=O)CSc1nnc(CNC(=O)c2ccccc2F)n1-c1ccc(F)cc1,n,-56,u,n,n
CCCCC(=O)N1CCN(c2nc3ccc(Br)cc3s2)CC1,16µM,-88,15µM,u,u
Cc1ccc(CSc2nnc(CCCCCNC(=O)OC(C)(C)C)o2)cc1,23µM,u,18µM,u,n
COc1ccc(-n2nnnc2C2CCN(S(=O)(=O)c3cccc(Cl)c3C)CC2)cc1,21µM,x,26µM,x,x
O=c1c(-c2ccc(Cl)cc2)nc2cnc(N3CCNCC3)nc2n1Cc1ccc(F)cc1,6.5µM,x,9.2µM,x,x
CC(C)N=C(N)N=C(N)Nc1ccc(Cl)cc1,26µM,u,9.2µM,u,u
c1ccc(-c2nnc3sc(-c4ccncc4)nn23)cc1,n,-51.3,n,n,n
COc1cccc(N2CCN(Cc3nnnn3C3CCCCC3)CC2)c1,n,n,n,n,n
Oc1ccc(Nc2nc(-c3ccccc3)nc3ccccc23)cc1,u,-93.7,u,u,u
COc1ccc(NC(=O)C2CCN(S(=O)(=O)c3ccc4c(c3)NC(=O)C(C)S4)CC2)cc1 (centres undefined),u,n,u,u,u
Cc1ccc(C(=O)Nc2cccc(-c3nc(CNC(=O)c4ccc(F)cc4Cl)c(C)o3)c2)s1,n[9.04 µM],x,n,x,x
Cc1cc(C(=O)CCl)c(C)n1-c1cccc([N+](=O)[O-])c1,1.5µM,-100,2.3µM,u,u
CCOC(=O)c1cccc(NC(=O)CC2C(=O)N(c3ccc(Cl)cc3)C(=O)N2C2CCCC2)c1 (centres undefined),21µM,x,18µM,x,x
O=C(Nc1cccc(F)c1)[C@@H](c1ccccc1)N1Cc2ccccc2C1=O,n,x,n,x,x
C(=Nn1cnnc1)c1ccc2c(c1)CCC2,n,n,n,n,n
CC(=O)Nc1cccc2c1C(=O)N(c1ccccc1OC(C)=O)C2=O,n,n,n,n,n
COCCNC(=O)c1cc(-c2ccccc2)sc1N,u,n,u,n,n
COc1ccc(Cl)cc1NC(=O)CSc1ccc2nnc(CCNS(=O)(=O)c3ccccc3)n2n1,18µM,x,u,x,x
CC(=O)c1c2c3c(c(Br)ccc3n(C)c1=O)C(=O)c1ccccc1-2,u,n,23µM,n,n
CSCc1ccc(C(=O)N2CCC(CCC(=O)N(C)Cc3ccccc3)CC2)o1,u,n,n,n,n
COc1cc(/C=N/NC(=O)c2nnn(-c3nonc3N)c2C(C)C)ccc1OCc1ccc(F)cc1,u,u,20.6µM,11.6µM,u
CC1=C(C(=O)Nc2ccc(C)cc2C)C(c2cccs2)n2nc(SCc3ccccc3Cl)nc2N1 (centres undefined),10µM,x,6.5µM,x,x
N#Cc1ccc(NC(=O)CN2C(=O)NC3(CCCC3)C2=O)cc1,n,n,n,n,n
CCOC(=O)c1c(C)[nH]c(C(=O)OCC(=O)Nc2ccc(Cl)cn2)c1C,n,n,n,n,n
